# JMJD2E inh: qHTS Assay for Inhibitors of Human Jumonji Domain Containing 2E (JMJD2E); Lysine-specific demethylase 4E (Homo sapiens), B2RXH2; JMJD2E catalytic domain, FDH-coupled NADH fluorescence (FDH is formaldehyde dehydrogenase); Potency, µM (top dose mostly 57.1 µM), most hits filed as inhibitors; actives 1.6% (n = 230,000); AID 2147, 2009; active = well fitted inhibition curve with a large enough effect, not every such curve was filed as active; inconclusive = small, poorly fitted or top-dose-only effect, or another doubt; inactive = no such curve, though single readings can be large or run the other way; note: nearly all actives have a fitted effect of over 50% in size
# Tau fibril FP: qHTS for Inhibitors of Tau Fibril Formation, Fluorescence Polarization. Microtubule-associated protein tau (Homo sapiens), P10636. K18 P301L tau heparin fibrillization, Alexa594 FP, 6 h. Potency, µM (series often up to 57.7 µM), actives largely listed as inhibitors. actives 0.39% (n = 280,000); note: nearly all actives have a fitted effect of over 55% in size
# Target sequence (P10636 561-689 P618L limits assumed): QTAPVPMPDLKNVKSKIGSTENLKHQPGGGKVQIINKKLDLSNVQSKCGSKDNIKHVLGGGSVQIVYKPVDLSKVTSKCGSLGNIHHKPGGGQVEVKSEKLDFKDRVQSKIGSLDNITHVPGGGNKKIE
#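 K18 P301L tau (15 uM unlabeled/0.24 uM Alexa 594-labeled, final) + compound + heparin 20 uM final; 100 mM NaOAc pH 7; 6 hr 37 C; ThT 30 uM final added, 1 hr RT; FP ex 555/em 632 nm.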
# FBPA coupling cs: qHTS Assay for Inhibitors of Fructose-1,6-bisphosphate Aldolase from Giardia Lamblia: Coupling assay counterscreen; activity change, negative = inhibition, % at 58.2 µM, hits read low; coupling enzyme system counterscreen, AmpLite Red fluorescence; actives 0.67% (n = 290,000); in the data active = activity change below about -30%
#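 Counterscreen lacking aldolase: glyceraldehyde-3-phosphate coupling-enzyme reagent preincubated 10 min at RT with compound (at 57.5 uM final), then substrate/coupling system with AmpLite Red added; fluorescence read at 525/598 nm after 20 min RT.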
# Sfp inh: qHTS Assay for Inhibitors of Bacillus subtilis Sfp phosphopantetheinyl transferase (PPTase). 4'-phosphopantetheinyl transferase ffp (Bacillus subtilis), Q9F4F7. actives 3.5% (n = 310,000). Biochemical Sfp PPTase activity, qHTS. Potency, µM, hits mostly inhibitors;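 note: the enzyme is Sfp with the accession as filed and its product quenches rhodamine fluorescence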
#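 After 15 min at room temperature with compound, 15 nM Sfp received 5 uM rhodamine-CoA plus 12.5 uM BHQ-2-ybbR (50 mM Hepes pH 7.6, 10 mM MgCl2). Rate came from the fluorescence difference over 30 min, ex 525/em 598 nm.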
# Tau fluor counter: Counterscreen qHTS for Inhibitors of Tau Fibril Formation, Fluorescence Polarization | actives 0.93% (n = 280,000) | tau K18 P301L Alexa594 fluorescence, heparin fibrillization | Potency, µM (doses to about 57.7 µM) | AID 1463, 2008; note: nearly all actives have a fitted effect of over 55% in size
#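 Human K18 P301L tau (15 uM unlabeled plus 0.24 uM Alexa 594-labeled, final) in 100 mM sodium acetate pH 7 was mixed with compound and 20 uM heparin and incubated 6 hr at 37 C.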
# Tau ThT inhib: qHTS for Inhibitors of Tau Fibril Formation, Thioflavin T Binding | recombinant tau K18 P301L, heparin-induced fibrillization, ThT fluorescence | Microtubule-associated protein tau (Homo sapiens), P10636 | actives 2.1% (n = 270,000) | Potency, µM (titrated, usually from 57.4 µM), hits mostly inhibitors; note: nearly all actives have a fitted effect of over 55% in size
#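 Using a mix of unlabeled (15 uM) and Alexa 594-labeled (0.24 uM) tau K18 P301L, heparin-triggered fibrillization over 6 hr at 37 C was scored by ThT fluorescence.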
# Sfp PPTase conf: Confirmation qHTS Assay for Inhibitors of Bacillus subtilis Sfp phosphopantetheinyl transferase (PPTase); shares compounds with Sfp inh; Sfp PPTase enzymatic assay, qHTS titration; Potency, µM (series often up to 114 µM), most hits filed as inhibitors; actives 79% (n = 380); AID 2701, 2010
# Target sequence (Q9F4F7 whole entry, looked up): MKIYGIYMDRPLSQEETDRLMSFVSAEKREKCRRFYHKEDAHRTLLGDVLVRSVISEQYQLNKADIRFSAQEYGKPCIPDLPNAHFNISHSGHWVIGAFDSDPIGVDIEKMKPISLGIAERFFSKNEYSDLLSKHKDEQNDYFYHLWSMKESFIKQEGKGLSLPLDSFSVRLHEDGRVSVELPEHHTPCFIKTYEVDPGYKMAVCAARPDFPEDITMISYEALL
# Sfp PPTase gel: Gel-Based Assay for Inhibitors of Bacillus subtilis Sfp phosphopantetheinyl transferase (PPTase) | AID 2707, 2010 | Potency, µM, actives largely listed as inhibitors | actives 20% (n = 210) | shares compounds with Sfp inh | purified Sfp, gel-based phosphopantetheinylation read-out;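 active = potency below 100 µM; inconclusive = dose-dependent response but potency above 100 µM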;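 note: potency is an IC50 for inhibitors of Sfp transfer activity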
# Casp1 catalase: Concentration-Response Counterscreen for Redox Active Inhibitors of Caspase-1: Catalase | shares compounds with FBPA coupling cs | caspase-1 Ac-WEHD-AFC fluorescence rate, catalase buffer | Potency, µM (series often up to 57.5 µM), usual class: inhibitors | 30 tested, under 10 active | AID 888, 2007; active = well fitted inhibition curve with a large enough effect in the main read-out, with a control signal flat; inconclusive = small, poorly fitted or top-dose-only effect, or a change in a side signal; inactive = no such curve, though single readings can be large or run the other way
# Target sequence (P29466 120-297 limits assumed): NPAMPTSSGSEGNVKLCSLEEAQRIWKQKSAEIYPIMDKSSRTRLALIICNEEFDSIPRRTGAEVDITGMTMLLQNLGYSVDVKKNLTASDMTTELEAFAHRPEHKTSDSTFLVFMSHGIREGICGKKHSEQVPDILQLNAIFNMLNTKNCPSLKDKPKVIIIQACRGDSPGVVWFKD
# Target sequence (P29466 317-404 limits assumed): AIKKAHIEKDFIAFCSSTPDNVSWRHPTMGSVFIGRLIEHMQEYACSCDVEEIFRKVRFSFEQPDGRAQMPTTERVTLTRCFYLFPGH
# CASP1 inh CRC: Confirmation Concentration-Response Assay for Allosteric/Competitive Inhibitors of Caspase-1; shares compounds with FBPA coupling cs; purified caspase-1, fluorogenic substrate cleavage; Potency, µM (titrated, usually from 57.5 µM), most hits filed as inhibitors; actives 20% (n = 60); active = well fitted inhibition curve with a large enough effect in the main read-out, with a control signal flat; inconclusive = small, poorly fitted or top-dose-only effect, or a change in a side signal; inactive = no such curve, though single readings can be large or run the other way
# Casp7 confirm: Confirmation Concentration-Response Assay for Allosteric/Competitive Inhibitors of Caspase-7 | Potency, µM (doses to about 57.5 µM), hits mostly inhibitors | 60 tested, under 10 active | shares compounds with FBPA coupling cs | recombinant caspase-7, fluorogenic substrate cleavage; active = well fitted inhibition curve with a large enough effect in the main read-out, with a control signal flat, not every such curve was filed as active; inconclusive = small, poorly fitted or top-dose-only effect, or a change in a side signal; inactive = no such curve, though single readings can be large or run the other way
# Casp7 cysteine: Concentration-Response Counterscreen for Redox Active Inhibitors of Caspase-7: Cysteine | 60 tested, under 10 active | Potency, µM (doses to about 57.5 µM), hits mostly inhibitors | shares compounds with FBPA coupling cs | caspase-7 enzyme with cysteine, fluorogenic substrate, redox counterscreen | AID 908, 2007; active = well fitted inhibition curve with a large enough effect in the main read-out, with a control signal flat; inconclusive = small, poorly fitted or top-dose-only effect, or a change in a side signal; inactive = no such curve, though single readings can be large or run the other way
# Casp7 catalase: Concentration-Response Counterscreen for Redox Active Inhibitors of Caspase-7: Catalase; Potency, µM (top dose mostly 57.5 µM), actives largely listed as inhibitors; 30 tested, under 10 active; AID 909, 2007; Caspase-7 Ac-DEVD-AFC fluorescence rate, catalase buffer; shares compounds with FBPA coupling cs; active = well fitted inhibition curve with a large enough effect in the main read-out, with a control signal flat; inconclusive = small, poorly fitted or top-dose-only effect, or a change in a side signal; inactive = no such curve, though single readings can be large or run the other way
# CASP1 redox cys: Concentration-Response Counterscreen for Redox Active Inhibitors of Caspase-1: Cysteine; recombinant caspase-1, fluorogenic substrate, cysteine buffer; AID 929, 2007; Potency, µM (highest dose often 57.5 µM), usual class: inhibitors; shares compounds with FBPA coupling cs; 60 tested, under 10 active; active = well fitted inhibition curve with a large enough effect in the main read-out, with a control signal flat; inconclusive = small, poorly fitted or top-dose-only effect, or a change in a side signal; inactive = no such curve, though single readings can be large or run the other way
# Numbers stand for hits; . = inactive; ? = inconclusive; / = no result shown; ! = a repeat was not active; [ ] = remark or other dose. The list is not random: actives were taken first. Their share in the collection is about 5.3%. Unless noted, calls come from the whole dose curve; as a rule, active = well fitted curve in the direction sought with a large enough effect; inconclusive = small, poorly fitted or top-dose-only effect, or another doubt; inactive = no such curve, though single readings can be large; an effect the other way counts as inactive or inconclusive.
SMILES,JMJD2E inh,Tau fibril FP,FBPA coupling cs,Sfp inh,Tau fluor counter,Tau ThT inhib,CASP1 inh CRC,Casp7 confirm,Casp7 cysteine,CASP1 redox cys,others
COc1ccc(C2CC(=O)N3CN(c4ccc(C)c(Cl)c4)CSC3=C2C#N)cc1OC (stereo unspecified),13µM,22µM,-38,7.1µM,.,14µM,.,.,.,.,Casp1 catalase=.;Casp7 catalase=.
CCOc1ccc(CNC(=O)c2cc3c(s2)-c2ccccc2OC3)cc1,/,?,/,/,.,.,/,/,/,/,
CCc1nc(N2CCOCC2)c(C#N)c2c1CCCC2,?,.,.,.,.,.,/,/,/,/,
Fc1ccccc1C1CC(c2ccco2)=Nc2ccccc2S1 (stereo unspecified),28µM,.,.,3.5µM,.,?,/,/,/,/,Sfp PPTase conf=33µM;Sfp PPTase gel=.
Cc1ccc(S(=O)(=O)c2nnn3c2nc(N2CCCC(C)C2)c2cc(Cl)ccc23)cc1C (stereo unspecified),/,.,/,/,.,.,/,/,/,/,
CCCCOC(=O)c1ccc(NC(=O)c2ccc3c(c2)CCN3S(C)(=O)=O)cc1,/,?,/,/,?,.,/,/,/,/,
Nc1ccc(N)c(Cl)c1,/,/,/,/,/,/,.,.,.,.,
COc1ccc(-c2c(C3C4C=CCC(C)C4C(=O)N3Cc3ccccc3)ccc3ccccc23)cc1 (stereo unspecified),/,/,.,.,/,/,/,/,/,/,
O=C(/C=C/c1ccccc1)Nc1cccc(S(=O)(=O)Nc2ccccc2F)c1,.,?,.,4µM,?,?,/,/,/,/,Sfp PPTase conf=3.7µM
CC1CCC(NC(=O)c2ccc3c(c2)N(Cc2cccc(Cl)c2)C(=O)c2ccccc2S3(=O)=O)CC1 (stereo unspecified),/,.,/,/,.,.,/,/,/,/,
Nc1nc2c(s1)CCc1c-2cnn1-c1ccccc1,?,?,.,2.5µM,?,?,/,/,/,/,Sfp PPTase conf=7.4µM
CC(=O)n1nc(-c2ccco2)nc1SCc1ccccc1,.,.,.,.,.,?,.,.,.,.,
O=C(NCc1ccco1)c1cc2c(s1)CCCCC2,?,?,.,3.5µM,.,?,/,/,/,/,Sfp PPTase conf=?
COc1cccc(C(=O)NC(=S)Nc2ccccc2N2CCCCC2)c1,/,/,.,.,/,/,/,/,/,/,
COc1ccccc1N1C(=O)C=C(Sc2nc(C)cc(C)n2)C1=O,.,?,.,3.2µM,.,?,/,/,/,/,Sfp PPTase conf=1.7µM;Sfp PPTase gel=6.2µM
O=C(O)c1cc(O)c2c(c1)C(=O)c1cccc(O)c1C2=O,28µM,?,.,56µM!,18µM![quencher],18µM,?,.,.,?,Casp1 catalase=?;Casp7 catalase=.
COc1cc2c(C=O)c3c4c(cc(OC)c(OC)c4c2cc1OC)CCN3C,?,.,-34,.,?,14µM,13µM,?,.,?,
O=C(NCc1ccco1)c1ccc(C(=O)NCc2ccco2)s1,.,.,.,.,.,.,/,/,/,/,
CC(=O)[C@@H]1[C@@H]2C(=O)N(c3ccc(F)c(Cl)c3)C(=O)[C@@H]2C2c3ccccc3C=CN21 (stereo partly specified),?,.,.,.,.,?,.,.,.,?,Casp1 catalase=?;Casp7 catalase=.
CSc1ccc(CCNC(=O)C(C)n2c(C)c3cnn(-c4ccccc4)c(=O)c3c2C)cc1 (stereo unspecified),/,.,/,/,.,.,/,/,/,/,
c1cncc(-c2nnc(-c3cccnc3)nn2)c1,?,?,-41,40µM,.,?,/,/,/,/,Sfp PPTase conf=15µM
COc1ccc2nc(-n3c(C)ccc3C)sc2c1,.,.,.,.,.,?,/,/,/,/,
Cc1ccc(CNc2ccc(O)cc2)cc1,11µM,8.9µM,-46,?,?,3.5µM,.,.,.,.,
CN(C)c1ccc(CNC(=O)CN2CCSc3ccc(S(=O)(=O)N(C)C)cc32)cc1,/,.,/,/,.,.,/,/,/,/,
Cc1ccc2c(c1)c1nnc(SCC(=O)Nc3cccc(Cl)c3C)nc1n2CC(=O)O,.,.,.,.,.,.,/,/,/,/,
Cc1c(N=C2NN=C(c3c[nH]c4ccccc34)CS2)c(=O)n(-c2ccccc2)n1C,?,.,.,?,?,?,/,/,/,/,
